Experiments:
Type in all cases: functional
[1] = biological target: Solute carrier family 2, facilitated glucose transporter member 1 (Homo sapiens) (UniProt P11166); test: ST_JUDE_LEISH: Cytotoxicity at 2uM final concentration against transgenic Leishmania Mexicana promastigotes LmGLUT1 that are glucose transport deficient and complemented with the human glucose transporter GLUT1. Activity is measured by DNA content using SYBR green in vitro
[2] = biological target: Hexose transporter 1 (Plasmodium falciparum) (UniProt O97467); test: ST_JUDE_LEISH: Cytotoxicity at 2uM final concentration against transgenic Leishmania Mexicana promastigotes LmPfHT that are glucose transport deficient and complemented with the Plasmodium falciparum hexose transporter. Activity is measured by DNA content using SYBR green in vitro
[3] = biological target: Glucose transporter (Leishmania mexicana) (UniProt O61059); test: ST_JUDE_LEISH: Cytotoxicity at 2uM final concentration against transgenic Leishmania Mexicana promastigotes LmGT2 that are glucose transport deficient and complemented with the L. Mexicana glucose transporter 2. Activity is measured by DNA content using SYBR green in vitro

Chain of Solute carrier family 2, facilitated glucose transporter member 1 (Homo sapiens) (P11166 whole entry): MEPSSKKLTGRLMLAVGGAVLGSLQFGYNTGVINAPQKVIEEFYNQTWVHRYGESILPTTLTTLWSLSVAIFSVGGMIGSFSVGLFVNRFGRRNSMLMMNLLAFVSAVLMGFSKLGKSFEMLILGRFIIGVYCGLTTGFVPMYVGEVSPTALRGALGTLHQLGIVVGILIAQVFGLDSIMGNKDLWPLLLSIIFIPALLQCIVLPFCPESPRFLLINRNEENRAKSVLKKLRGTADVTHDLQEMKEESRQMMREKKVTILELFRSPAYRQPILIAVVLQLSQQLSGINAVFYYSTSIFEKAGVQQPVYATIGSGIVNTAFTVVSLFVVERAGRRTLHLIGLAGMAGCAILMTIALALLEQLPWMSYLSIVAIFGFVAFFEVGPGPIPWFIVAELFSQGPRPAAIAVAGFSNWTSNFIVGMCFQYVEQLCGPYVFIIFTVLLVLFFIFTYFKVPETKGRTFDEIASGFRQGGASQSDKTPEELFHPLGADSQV

Compound	inhibition [1] [%]	inhibition [2] [%]	inhibition [3] [%]
COc1ccc(CNC(=O)c2cnc3cc(-c4c(C)noc4C)ccc3c2Nc2ccccc2C(C)(C)C)cc1	3.17	4.17	1.52
CN=c1nc(NN=Cc2ccccc2Cl)[nH]c(=Nc2cccc(C(F)(F)F)c2)[nH]1	8.53	8.1	4.76
Cc1cc(C(F)(F)F)nn1-c1ccc(NC(=O)c2ccco2)cc1	-2.06	-1.65	-1.05
Cc1cc(NC(=O)NCCN2CCC(NC(=O)c3cccc(Br)c3)C2)c2ccccc2n1 (stereo unspecified)	0.36	0.24	2.62
COc1nc2c(CCN3CC[C@H](NCc4cc(C#N)c5c(c4)OCCO5)[C@H](O)C3)ccnc2cc1F	14.4	18	3.29
CCN(CCCN1CCCCC1)c1cc(C)nc(Nc2ccc(C)cc2)n1	0	1.61	0.31
CCOC(=O)NCC(=O)Nc1cccc(-c2cccc(-c3nc4cc(C(F)(F)F)ccc4[nH]3)c2)c1	1.41	0.35	5.34
O=C(Nc1ccc(-c2nc3ccccc3[nH]2)cc1)c1cncc(Br)c1	4.2	2.44	1.81
CC(C)Oc1ccc(C=CC(=O)Nc2noc3ccccc23)cc1	2.56	3.16	2.36
Cc1cnc(Nc2ccccc2)nc1NCCC(=O)Nc1ccccc1	6.97	8.48	3.62
CCn1ncc(Cl)c1CN(C)S(=O)(=O)c1ccc(Br)cc1	-0.68	-0.62	-2.26
Cn1ccnc1CCC(=O)Nc1ccc(Cl)cc1C(=O)Nc1ccc(Cl)cc1	2.75	1.39	2.79
O=C(Nc1ccc(OC2CCN(Cc3ccco3)C2)c(Cl)c1)c1ccc2ncccc2c1 (stereo unspecified)	0.4	-3.49	0.71
CCOC(=O)c1cc(C(=O)NCCCCN2CCC(c3cn(C)c4ccccc34)CC2)ccc1-c1ccc(C(F)(F)F)cc1	2.37	2.2	1.11
COc1ccc(NC(=O)c2cc(-c3ccc(NC(C)=O)cc3)cnc2N)cc1	2.25	2.66	0.5
O=C(NC1CCN(c2ccnc3cc(Cl)ccc23)C1)c1ccc(C(F)(F)F)cc1 (stereo unspecified)	3.93	3.66	0.57
CCCCN(CCCC)/C(=N/C(=N)NCc1ccc(Cl)c(Cl)c1)NCCCCCCN/C(=N\C(=N)NCc1ccc(Cl)c(Cl)c1)N(CCCC)CCCC	-0.73	-0.52	-0.96
